Screening data: PubChem BioAssay, several laboratories
In the library only some 1.7% were active in any assay of this set; here they are far more common.
MOR-DOR inv ag – inverse agonists of human mu-delta opioid receptor heterodimerization; cell-based MOR-DOR heterodimer luminescence, inverse agonism; inhibition, % at 9.3 µM; 0.21% of 340,000 active; AID 504357; in the data active = inhibition above about 22%, passing the limit was not always enough
Target sequence (P35372 whole entry, looked up): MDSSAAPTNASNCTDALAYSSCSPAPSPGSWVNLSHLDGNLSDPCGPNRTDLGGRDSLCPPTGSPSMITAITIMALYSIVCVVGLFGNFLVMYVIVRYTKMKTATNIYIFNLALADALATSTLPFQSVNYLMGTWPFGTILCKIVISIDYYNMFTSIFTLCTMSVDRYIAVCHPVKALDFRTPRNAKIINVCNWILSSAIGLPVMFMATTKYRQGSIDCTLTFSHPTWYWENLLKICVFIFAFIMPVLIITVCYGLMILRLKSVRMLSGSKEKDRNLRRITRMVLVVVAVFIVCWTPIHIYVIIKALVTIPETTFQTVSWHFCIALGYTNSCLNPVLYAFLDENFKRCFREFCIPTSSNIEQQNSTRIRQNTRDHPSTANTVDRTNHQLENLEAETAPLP
Target sequence (P41143 whole entry, looked up): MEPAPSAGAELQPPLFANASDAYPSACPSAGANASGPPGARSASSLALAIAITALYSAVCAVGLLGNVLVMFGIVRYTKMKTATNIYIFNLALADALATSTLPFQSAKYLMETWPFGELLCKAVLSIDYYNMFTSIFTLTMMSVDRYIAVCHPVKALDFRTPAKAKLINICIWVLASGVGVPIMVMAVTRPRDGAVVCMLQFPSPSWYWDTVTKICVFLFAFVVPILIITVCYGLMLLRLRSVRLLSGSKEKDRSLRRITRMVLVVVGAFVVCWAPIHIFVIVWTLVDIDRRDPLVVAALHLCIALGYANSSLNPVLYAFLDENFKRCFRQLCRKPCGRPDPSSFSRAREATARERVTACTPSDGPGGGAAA
MOR-DOR ag – agonists of human mu-delta opioid receptor heterodimerization. P35372+P41143. cells, OPRM1-OPRD1 heterodimerization, luminescence. activation, % at 9.3 µM. 0.3% of 340,000 active; in the data active = activation above about 18%
HTR5A inv ctr – HTR5A inverse agonism, opioid heterodimer counter-screen; HTR5A cell line, luminescence; inhibition, % at 9.3 µM; 0.083% of 340,000 active; AID 504634; in the data active = inhibition mostly above about 23%, no sharp cut-off; inactive = mostly below about 18%
beta cell repl – inducers of beta-cell replication in MIN6 cells; MIN6 cells proliferation, ATPlite luminescence, 48 h; cells starved in 0.2% serum; 100% = growth in 10% serum; proliferation, % at 10 µM; 0.29% of 330,000 active; AID 2380;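 active = compounds whose signal lies at least 3.5 SD above the mean of all wells on their plate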
HTR5A ag ctr – HTR5A agonism, opioid heterodimer counter-screen. P47898. HTR5A agonist assay, luminescence, cell-based. activation, % at 9.3 µM. 0.61% of 340,000 active; in the data active = activation mostly above about 9.5%, no sharp cut-off; inactive = mostly below about 7.6%
V-ATPase pHluor – yeast V-ATPase proton transport regulation by pHLuorin | response, % at 10 µM | S. cerevisiae, pHLuorin cytosolic pH fluorescence | 0.37% of 350,000 active; in the data active = response mostly above about 7.3%, no sharp cut-off; inactive = mostly below about 5.4%; also: actives read high
VATPase regulator – modulates yeast V-ATPase proton transport | shares compounds with V-ATPase pHluor | AID 602197 | S. cerevisiae pHLuorin cytosolic pH | 2% of 980 active | response, % at 10 µM; in the data active = response above about 24%
Of the large screens only hits and unclear results are named; the others gave an inactive call (follow-up assays come after a bar, where shown).

COc1cc(OC)c(OC)cc1/C=N/n1c(C)nc2ccccc2c1=O	V-ATPase pHluor 14 | VATPase regulator inactive
O=C(/C=C/c1ccc(Cl)c([N+](=O)[O-])c1)Nc1ccc(N2CCCC2)cc1	none
Cc1ccc(C)c(N2CC(C(=O)Nc3nccs3)CC2=O)c1 (stereo not drawn)	none
C=CCSc1nnc(NC(=O)c2cccc(S(=O)(=O)N(C)c3ccccc3)c2)s1	none
COc1ccc(CCNC(=O)N[C@@H](Cc2ccccc2)C(=O)O)cc1	none
CCn1c(C)cc2c(c1=O)C(c1ccncc1)C(C#N)=C(N)O2 (stereo not drawn)	none
Cc1cc(C)c(C#N)c(SCc2ccc(F)cc2)n1	none
O=C(Nc1ccc(F)cc1Cl)c1ccc2c(=O)n3c(nc2c1)CCC3	V-ATPase pHluor 11 | VATPase regulator inactive
OCC[C@@H]1C[C@H](O)[C@@H](O)[C@]2(Cc3ccccc3CCO2)O1	none
CCOC(=O)Cn1c(-c2ccccc2)nc2ccccc2c1=O	none | VATPase regulator inactive
O=C(CCNC(=O)c1ccc(Br)cc1)NNC(=O)c1ccccc1	none
COc1ccc(NC(=O)c2c(N)no[n+]2[O-])cc1	none
CCOC(=O)C1(C(=O)OCC)NC(=O)CC1CC (stereo not drawn)	V-ATPase pHluor 12 (no result: beta cell repl) | VATPase regulator inactive
Cc1cc2c(c(=O)n1Cc1cccnc1)C(c1ccc(F)cc1)C(C#N)=C(N)O2 (stereo not drawn)	V-ATPase pHluor 12 | VATPase regulator inactive
CC(=O)Nc1ccc(S(=O)(=O)NNc2ccc([N+](=O)[O-])cc2)cc1	none
OCCC1CN(Cc2ccccc2OC2CCCC2)CCN1Cc1ccsc1 (stereo not drawn)	V-ATPase pHluor 8.4 | VATPase regulator inactive
O=C(c1ccc(NS(=O)(=O)c2cccs2)cc1)N1CCOCC1	none
Cc1occc1C(=O)N/N=C/c1sc(N2CCOCC2)nc1-c1ccccc1	V-ATPase pHluor 10 | VATPase regulator inactive
COc1cc(C2NC(=O)NC(C)=C2C(=O)OCc2ccc(C)cc2)cc(OC)c1O (stereo not drawn)	V-ATPase pHluor 9.5 | VATPase regulator inactive
Cc1ccc(S(=O)(=O)NCCC(=O)N2CCN(S(=O)(=O)c3cccc(F)c3)CC2)cc1C	V-ATPase pHluor 9.1 | VATPase regulator inactive
CCC(C)NCCOCCOc1ccc(C)cc1Br (stereo not drawn)	V-ATPase pHluor 36 | VATPase regulator inactive
CCN(Cc1nc(-c2ccc(OC)c(OC)c2)no1)C(=O)c1ccoc1C	none
N/C(=N\OC(=O)Cc1ccccc1[N+](=O)[O-])c1cccc(Br)c1	V-ATPase pHluor 13 | VATPase regulator inactive
N#CC1=C(N)Oc2c(ccc3cccnc23)C1c1cccnc1 (stereo not drawn)	V-ATPase pHluor 9.7 | VATPase regulator inactive
O=C(N/N=C/c1cc2c(cc1Br)OCO2)c1ccccn1	none (no result: MOR-DOR inv ag, MOR-DOR ag, HTR5A inv ctr, HTR5A ag ctr)
CCOC(=O)NC(Nc1ccc(S(N)(=O)=O)cc1)(C(=O)OCC)C(F)(F)F (stereo not drawn)	V-ATPase pHluor 13 | VATPase regulator inactive
CC(C)(C)c1cc(C(=O)N/N=C/c2cc3c(cc2Br)OCO3)n[nH]1	V-ATPase pHluor 11 | VATPase regulator inactive
COc1ccccc1Nc1nc(NCC2CCCO2)c2ccccc2n1 (stereo not drawn)	none
CC(C)c1ccc(N(CC(=O)NC2CCCC2)C(=O)CCC(=O)Nc2ccccn2)cc1	V-ATPase pHluor 15 | VATPase regulator inactive
O=C(Cc1ccc2ccccc2c1)NC(Cc1ccccc1)C(=O)O (stereo not drawn)	none (no result: beta cell repl)
CCOC(=O)Cn1c(=O)c(-c2ccccc2NCc2ccccc2)nc2ccccc21	none | VATPase regulator inactive
CN(C)S(=O)(=O)c1ccc(C(=O)NCC(=O)Nc2ccc(F)c(F)c2)cc1	V-ATPase pHluor 7.0 | VATPase regulator inactive
Cc1cc(C2CC(=O)Nc3ccccc3S2)c(C)s1 (stereo not drawn)	none
CC(=O)Nc1ccc(/C=C(\C#N)S(=O)(=O)c2ccc(C)cc2)cc1	none
CN(C(=O)c1cccc(NC(=O)Cc2ccc(NC(=O)C3CCN(C(=O)CCc4ccccc4)CC3)cc2)c1)C1CCCCC1	V-ATPase pHluor 7.7 (no result: beta cell repl) | VATPase regulator inactive
CCOC(=O)c1nc2ccc(C)cc2c2c1C1CC(c3c(Cl)cccc31)N2C(=O)OCc1ccccc1 (stereo not drawn)	none (no result: MOR-DOR inv ag, MOR-DOR ag, HTR5A inv ctr, beta cell repl, HTR5A ag ctr)
CCN(CC)c1ccc(C2C(C(=O)Nc3ccccn3)=C(C)NC3=C2C(=O)CC(C)(C)C3)cc1 (stereo not drawn)	V-ATPase pHluor 17 | VATPase regulator inactive
CCc1nc(SCC(=O)NC2CCCC2)c2oc3ccccc3c2n1	none
CCOc1ccc(OCCN2C(=O)c3ccccc3C2=O)cc1	none
COC/C=C/C1=CC2=CC(=O)C(C)(OC(=O)c3cnc4ccccc4n3)C(=O)C2=CN1C1CC1 (stereo not drawn)	V-ATPase pHluor 12 | VATPase regulator inactive
CC1CCCCC1NC(=O)Cn1nnc2ccccc2c1=O (stereo not drawn)	V-ATPase pHluor 18 | VATPase regulator inactive
O=C(CSc1ccccc1)Nc1nnc(C2CC2)s1	none
COc1cccc(Nc2nc(N)nc(CCl)n2)c1	none
Cc1nn(-c2ccc(F)cc2)c(C)c1/C=C/C(=O)N1CCNC(=O)C1	V-ATPase pHluor 9.3 | VATPase regulator inactive
Cc1cccc(N(C(=O)CNC(=O)c2ccco2)C(C(=O)NC2CCCCC2)c2cccnc2)c1 (stereo not drawn)	none
C[n+]1cc[nH]c1SCC(=O)c1ccc(Cl)cc1	V-ATPase pHluor 7.5 | VATPase regulator inactive
CC(C)(C)OC(=O)N[C@@H](Cc1ccccc1)C(=O)N[C@@H](CO)[C@H](O)[C@@H]1C[C@@H]1C(=O)NC1CC1	V-ATPase pHluor 11 | VATPase regulator inactive
Cc1ccc(-c2noc(CN3CCCCC3)n2)cc1	none
COc1cccc(N2CC(NC(=O)C(=O)c3c[nH]c4ccccc34)CC2=O)c1 (stereo not drawn)	none
Cc1ccc(C(O)C(=O)c2ccco2)cc1 (stereo not drawn)	none
CCCNC(=O)C1CC(c2cccc(F)c2)=NO1 (stereo not drawn)	none
COc1cc(/C=C/C(=O)NC2CCCCC2)cc(OC)c1OC	V-ATPase pHluor 8.8 | VATPase regulator inactive
CCc1ccc(Cn2nnc(C(=O)Nc3ccc(OC)cc3OC)c2N)cc1	V-ATPase pHluor 12 | VATPase regulator inactive
N#C/C(=C(/O)COc1ccc(Br)cc1)c1nnc2n1CCCCC2	V-ATPase pHluor 7.5 | VATPase regulator inactive
Cc1sc(-c2ccccn2)nc1OC(=O)c1ccc(F)cc1F	V-ATPase pHluor 11 (no result: beta cell repl) | VATPase regulator inactive
COc1ccc(NC2CCCN(C(=O)CSc3ccccn3)C2)cc1OC (stereo not drawn)	none
O=C(CCC(=O)c1ccc(F)cc1)NCC1(N2CCCCC2)CCCCC1	none | VATPase regulator inactive
COc1ccc(C2C3=C(CC(C)(C)CC3=O)Oc3ncn4nc(-c5ccccc5)nc4c32)cc1 (stereo not drawn)	V-ATPase pHluor 12 (no result: beta cell repl) | VATPase regulator inactive
Cc1ccc(S(=O)(=O)NCC(=O)N2CCCCC2)cc1	V-ATPase pHluor 12 | VATPase regulator inactive
